High-throughput results (PubChem BioAssay)
PriA SSB inh: inhibitors of Klebsiella pneumoniae PriA binding to SSB C-terminal tail, primary screen, biochemical, AlphaScreen | PriA–SSB C-terminal tail interaction (Klebsiella pneumoniae) | AlphaScreen SSBct-PriA binding, biotinylated peptide | inhibition, % at 33 µM | 430,000 tested, 0.6% active | AID 1272365, 2023; in the data active = inhibition mostly above about 37%, no sharp cut-off; inactive = mostly below about 20%;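 also: plate controls were negative control peptide for no effect and reference peptide for full effect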
PrPC surface inh: inhibitors of human cell surface prion protein PrPC, primary screen, cell-based, TR-FRET; Major prion protein (Homo sapiens), P04156; 370,000 tested, 0.43% active; TR-FRET read-out; inhibition, % at 13.8 µM; in the data active = inhibition above about 24%; also: 0% = median of the test wells and 100% = reference compound wells
BJeLR viability: MLPCN primary cell-based screen for lethality selective to Ras in HRASV12 cells. BJeLR (HRASV12) viability, CellTiter-Glo ATP luminescence, 48 h. inhibition, % (concentration not given with the values). 300,000 tested, 0.17% active; in the data active = inhibition above about 50%
PfHsp40 yeast: rescue of yeast from PfHsp40 toxicity, primary screen, S. cerevisiae, ATP luminescence | growth rescue, % at 12.5 µM | S. cerevisiae expressing PfHsp40, growth rescue | AID 504582, 2011 | 340,000 tested, 0.68% active; in the data active = growth rescue above about 28%, passing the limit was not always enough;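 also: yeast W303a lacking pdr1 and pdr3 grown in galactose medium; growth measured after three days at 30 °C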
PrP UTR inh: inhibition of PrP 5' UTR reporter expression; cell-based PrP 5' UTR mRNA reporter, plate reader; inhibition, % (concentration not given with the values); 340,000 tested, 0.35% active; AID 488862, 2010; in the data active = inhibition above about 52%; also: 0 = median of the neutral control wells
RecA splice inh: Mtb RecA intein splicing inhibitors, primary screen, biochemical, fluorescence, HTS; Protein RecA (Mycobacterium tuberculosis (strain ATCC 25618 / H37Rv)), P9WHJ3; cell-free RecA intein splicing; inhibition, % (test concentration not listed); 290,000 tested, 0.75% active; AID 2221, 2009; in the data active = inhibition above about 30%;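 also: 0% = vehicle wells and 100% = reference inhibitor control wells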
Target sequence (P9WHJ3 whole entry, looked up, canonical isoform): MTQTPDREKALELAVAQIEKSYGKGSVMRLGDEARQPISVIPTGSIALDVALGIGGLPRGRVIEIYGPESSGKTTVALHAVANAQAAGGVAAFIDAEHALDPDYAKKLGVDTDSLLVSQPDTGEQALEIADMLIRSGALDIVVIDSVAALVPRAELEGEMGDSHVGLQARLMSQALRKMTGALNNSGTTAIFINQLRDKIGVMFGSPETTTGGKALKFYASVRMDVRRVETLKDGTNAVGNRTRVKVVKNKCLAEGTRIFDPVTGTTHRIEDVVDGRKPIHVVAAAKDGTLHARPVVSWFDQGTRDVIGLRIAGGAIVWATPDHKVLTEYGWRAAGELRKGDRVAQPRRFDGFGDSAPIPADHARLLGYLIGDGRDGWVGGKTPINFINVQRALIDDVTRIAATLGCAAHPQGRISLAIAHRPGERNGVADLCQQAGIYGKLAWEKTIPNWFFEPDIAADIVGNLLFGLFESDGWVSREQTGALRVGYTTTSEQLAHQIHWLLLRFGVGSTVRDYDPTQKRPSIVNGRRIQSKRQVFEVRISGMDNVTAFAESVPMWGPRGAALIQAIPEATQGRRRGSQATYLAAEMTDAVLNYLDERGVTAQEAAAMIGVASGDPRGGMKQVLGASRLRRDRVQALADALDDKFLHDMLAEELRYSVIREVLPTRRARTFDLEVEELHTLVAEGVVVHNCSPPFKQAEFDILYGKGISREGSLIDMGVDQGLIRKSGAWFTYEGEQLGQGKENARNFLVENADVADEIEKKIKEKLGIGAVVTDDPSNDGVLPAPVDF
Starred values were filed as active, the others as inactive; · = no result given; ! = a repeat was not active. In the library only some 1.9% were active in any assay of this set; here they are far more common.

SMILES	PriA SSB inh	PrPC surface inh	BJeLR viability	PfHsp40 yeast	PrP UTR inh	RecA splice inh
Oc1ccccc1N=Cc1c(O)ccc2oc3c(c12)CCCC3	-6	-6	-8	190*	-8	-1
COc1ccc([C@@H]2CC(c3ccc(N(C)C)cc3)=NN2C(=O)CCC(=O)O)cc1OC	4	·	·	·	·	·
CCn1c(=O)c(-c2cc(=O)[nH][nH]2)c(O)c2ccccc21	-2	-5	-6	97*	-17	0
Cc1csc(NC(=O)C(C)Oc2ccc(Cl)cc2C)n1 (stereo not drawn)	-8	17	·	60*	-10	·
Cc1ccccc1N=Nc1ccc(O)c2ncccc12	57	5	66*	-1	20	1
CCCC(=O)NC(=S)Nc1c(C)cc(Br)cc1C	-6	7	-6	0	-50	18
CCCCCCCN1N=C(C)C(C(=O)c2ccccc2)C1=O (stereo not drawn)	-11	-4	0	381*	-9	6
O=C(Nc1cccc(C(F)(F)F)c1)Oc1ccc(Cl)c2cccnc12	2	10	12	125*	-4	-3
Cc1ccccc1COC(=O)c1cc([N+](=O)[O-])ccc1N1CCOCC1	-3	-5	3	10	-6	·
COC(=O)C1=C(c2cccc(OCc3ccccc3)c2)C[C@@H]2CC[C@H]1N2C(=O)NCc1ccc(N(C)C)cc1	56*	10	·	0	-26	·
CCn1cc(C=NO)c(C)n1	-12	·	·	·	·	·
COC(=O)CNC(=O)c1sccc1N(C)S(=O)(=O)c1ccc(Cl)cc1	-4	·	·	·	·	·
CCCCCn1c(N)c(C(=O)NCCN2CCOCC2)c2nc3ccccc3nc21	24	3	-4	1	-15	-122
COc1cc(C(=O)NCC(=O)NN=C/C(C)=C\c2ccccc2)cc(OC)c1OC	-2	·	·	·	·	·
Cc1ccc(-n2c(Cc3cccs3)nnc2SCC(=O)Nc2ccc3c(c2)OCO3)cc1	62*	·	·	·	·	·
Fc1ccc(NC(=S)Nc2cccc3cnccc23)cc1	16	-11	-5	0	-25	2
COc1cccc2cc(C(=O)NCCn3ccnc3-c3ncccn3)oc12	46*	·	·	·	·	·
COC(=O)C1=NN(c2ccc(OC)cc2)C2C(=O)N(c3ccccc3OC)C(=O)C12 (stereo not drawn)	-16	4	-8	·	·	-4
O=C(Nc1ccncc1)c1c[nH]c(=O)n(Cc2ccco2)c1=O	-2	·	·	·	·	·
O=C(c1cc(-n2ccnc2)ccn1)N1CCN(c2ccccc2)CC1	-3	·	·	·	·	·
CC(=O)NCCc1nc2ccccc2n1Cc1ccccc1	97*	-2	3	-2	-11	0
COc1ccc(OC)c(/C=N/NC(=O)c2cc(-c3c(C)nn(-c4ccccc4)c3C)n[nH]2)c1	-10	·	·	·	·	·
CCCCOc1ccccc1-c1cc(C(=O)Nc2cc(Cl)c(OC)cc2OC)[nH]n1	-14	·	·	·	·	·
O=C(Nc1nc(-c2ccccn2)cs1)c1ccc([N+](=O)[O-])o1	51*	-1	13	1	-7	-17
COc1ccc(CCNC(=O)c2c(-c3ccccc3)noc2C)cc1OC	-12	8	-7	4	-25	0
SMILES	PriA SSB inh	PrPC surface inh	BJeLR viability	PfHsp40 yeast	PrP UTR inh	RecA splice inh
O=C(CSc1ccc(Cl)cc1)Nc1nnc(-c2ccccn2)o1	35*	·	·	·	·	·
COc1ccc(-c2cc(=Nc3ccccc3)c3cc(C)ccc3o2)cc1	29	3	2	-2	10	14
CC(=O)Nc1ccc(C(=O)N2CCC(c3nn(C)c(=O)n3C3CC3)CC2)cc1	0	·	·	·	·	·
Cc1ccc(NC(=O)c2cc(N3C(=O)C=CC3=O)ccc2Cl)cc1C	1	0	-7	294*	-10	6
CC(O)(CNC(=O)c1ccc(C(F)(F)F)nc1)c1cc2ccccc2s1 (stereo not drawn)	-18	·	·	·	·	·
Cc1ccc2c(c1)[C@@H]1CN(C)CC[C@H]1N2C(=O)c1cccc(S(=O)(=O)N(C)C)c1	-3	·	·	·	·	·
N#Cc1nc(-c2cccs2)oc1NCc1ccccc1Cl	45*	5	-2	0	-18	6
O=C(O)c1cc(Br)ccn1	100*	5	2	0	-26	-3
Cc1ccc2nc3c(c(C(=O)O)c2c1)CCC3	-11	2	1	0	-19	0
CCCCNc1c(-c2ccc(-c3ccc(OC)cc3)c(OC)c2)nc2ccccn12	38	1	·	251*	-10	·
O=C(Nc1ccccc1-c1ccccc1)c1coc(NC(=O)C2CCC2)n1	2	·	·	·	·	·
O=c1[nH]c(-c2ccccn2)nc2sc(-c3ccccc3)cc12	-13	-3	41	177*	-60	-10
CCOc1ccc(CCNC(=O)c2c(C)noc2C)cc1OCC	-6	-5	5	43*	-18	-2
O=C(O)c1cc(-n2ccnc2)ccn1	72*	·	·	·	·	·
COC(=O)C1=C(CS(=O)(=O)c2ccc(C(C)(C)C)cc2)NC(=O)N[C@H]1c1ccccc1Cl	-4	·	·	·	·	·
O=[N+]([O-])c1cccnc1Sc1ccc(F)cc1	42*	-20	1	·	·	-13
Cc1ccc(C)c(-n2sc3ccc(F)cc3c2=O)c1	16	-2	·	16	-14	·
CCc1ccc(OCC(=O)NNC(=S)NC(=O)C2CC2)c(Br)c1	-4	-4	·	48*	-22	9
Cc1nc(Sc2ccccc2)c(C#N)c(C)c1[N+](=O)[O-]	7	5	-2	27*	-21	·
O=C(c1ccccc1F)N1CCN(c2ccc(Nc3ccccn3)nn2)CC1	-15	·	·	·	·	·
O=C(CSc1ccc(-c2ccccn2)nn1)N1CCCc2ccccc21	62*!	-2	4	473*	42	-1
CC(/C=C1\SC(=S)N(NC(=O)c2cccc(O)c2)C1=O)=C\c1ccccc1	17	-2	5	3	-26	31*
CCCSc1nc(N)c(C#N)c(-c2ccc(C)cc2)c1C#N	-10	1	-2	-1	-22	-2
CCN1CCCc2cc(CCNC(=O)C(=O)NC(C)C)ccc21	26	·	·	·	·	·
COc1ccccc1-c1sc2cc3c(cc2c1C#Cc1cncn1C)OCO3	24	-10	·	246*	-21	·
